Many of the other results were omitted from the sample, so hits are more common in it than they were.
ALOX12 inhib – inhibitors of human 12-lipoxygenase (ALOX12) | purified 12-hLO, xylenol orange hydroperoxide absorbance | P18054 | hit rate 0.12% among 150,000 | Potency, µM (doses to about 57.1 µM), for inactives: at the highest dose activity change, negative = inhibition, usual class: inhibitors; further: potency means the concentration at half of the fitted maximal effect; nearly all actives have a fitted effect of over 55% in size
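Xylenol orange chromogenic assay: hydroperoxide from 12hLO oxidises Fe(II), giving red-shifted Fe(III)-XO absorbance. Conditions: 150 nM enzyme, 40 uM arachidonic acid, 25 mM Hepes pH 7.0, 0.01% Triton X-100, 30 min, room temperature.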
IMPase Li cell – cell-permeable IMPase inhibitors with lithium potentiation | CHO-M1 cells, IP1 TR-FRET (IP-One), carbachol + lithium | Potency, µM (titrated, usually from 59.4 µM), inactives show at the highest dose activity, negative = IMPase inhibition, hits mostly inhibitors | hit rate 0.35% among 210,000 | AID 1457;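 further: IP1 builds up when IMPase is blocked and the TR-FRET signal falls; potency means the concentration at half of the fitted maximal effect; plate controls were basal vehicle for no effect and high inhibitor control for full effect; nearly all actives have a fitted effect of over 50% in size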
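Readout is a homogeneous TR-FRET IP1 immunoassay (Ex 320, Em 665 and 620), where raised cytosolic IP1 lowers signal. Cells were CHO-M1 treated 30 min at 37C with test compounds plus a little lithium; AC50 values came from Hill-equation fitting.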
IMPase cell inh – membrane-permeable compound that blocks inositol monophosphatase | P97697 | CHO-M1 cells, IP1 accumulation, HTRF TR-FRET ratio | inhibition (IP1 accumulation), % at 46.1 µM | 120,000 tested, under 10 active; active means well fitted curve in the direction sought with a large enough effect in the signal ratio, not every such curve was filed as active; inconclusive means small, poorly fitted or top-dose-only effect, or a change in a side signal; inactive means no such curve, though single readings can be large or run the other way; the % refers to the signal ratio;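 further: cells stimulated with carbachol in lithium chloride buffer; plate controls were DMSO basal wells for no effect and reference inhibitor wells for full effect; higher means more IMPase inhibition seen as more IP1 and lower FRET ratio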
Target sequence (P97697 whole entry, looked up): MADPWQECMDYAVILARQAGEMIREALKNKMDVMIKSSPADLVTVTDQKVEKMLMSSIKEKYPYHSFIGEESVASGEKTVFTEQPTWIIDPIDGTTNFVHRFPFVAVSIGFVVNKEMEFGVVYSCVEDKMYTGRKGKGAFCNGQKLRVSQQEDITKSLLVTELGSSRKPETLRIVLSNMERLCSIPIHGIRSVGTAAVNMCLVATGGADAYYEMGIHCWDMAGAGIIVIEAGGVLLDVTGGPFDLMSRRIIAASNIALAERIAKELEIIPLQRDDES
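Elevated IP1 in lysates lowers TR-FRET signal (665/620 ratio and 620 channel reported). Cells were CHO-M1, given carbachol (50 uM as added) plus 50mM LiCl, pH 7.4, 30 min, 37C; compounds titrated up to 46 uM; AC50 by Hill equation.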
PNC inhibitor – blocks assembly of the perinucleolar compartment. PC3M PTB-GFP, PNC prevalence imaging, 16 h; stronger effect = lower value. activity change (PNC), negative = inhibition, % at 10 µM. hit rate 3.1% among 140,000. AID 2417;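 active means readout at or below -70, meaning at least 70% loss of cells showing the perinucleolar compartment, a nuclear body marking cancer cells; inconclusive means readout between -30 and a set limit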;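 further: plate controls were DMSO wells for no effect and camptothecin positive control wells for full effect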
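Read-out is percentage of cells bearing a perinucleolar compartment, from automated 20x imaging of fixed, Hoechst-stained PC3M PTB-GFP cells. Cells were seeded 4 h, then exposed 16 h to compound (23 nl of library stock) in duplicate plates.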
Numbers without * were called inactive; ? = inconclusive; . = no result given; [ ] = remark or other dose. Unless noted, the call rests on the fitted dose curve; in most records, active means well fitted curve in the direction sought with a large enough effect; inconclusive means small, poorly fitted or top-dose-only effect, or another doubt; inactive means no such curve, though single readings can be large; an effect the other way counts as inactive or inconclusive. Unless noted, on the % scale 0 is the no-effect control and ±100 the full control effect.

SMILES	ALOX12 inhib	IMPase Li cell	IMPase cell inh	PNC inhibitor
CN1CCc2c(sc3c2C(=O)NC(c2ccco2)N3)C1 (stereo unspecified)	-4%	11%[38.3 µM]	9	16
Cc1ccc(NC(=O)CSc2nc3ccccc3c(=O)n2Cc2cccs2)cc1	-5%	13µM*	-6	-7
O=C(Cn1cc(SCc2cccc(Cl)c2)c2ccccc21)N1CCOCC1	-3%	4%	12	-14
CCCc1ccc(-c2cc(NC(=O)CSc3nnc(N)s3)n(-c3ccccc3)n2)cc1	1%	.	?	?
O=C(CSc1nnc(CNC(=O)c2cccs2)o1)NC1CCCC1	6%	2%	-10	-100*
Cc1ccco1	-2%	-3%	.	.
COc1ccc(C(=O)C2CCCN(C3Cc4ccccc4C3)C2)cc1OC (stereo unspecified)	.	3%	.	.
COc1cccc(C(=O)NCC(=O)N/N=C/c2cn[nH]c2-c2ccccc2)c1	.	-1%	.	.
CCCC/C(=N\NC(=O)c1ccc(Br)o1)c1ccccc1	1%	11%	.	-114*
CCCCOc1ccc(-c2nc(-c3cccnc3)no2)cc1	-5%	39%[38.3 µM]	-9	?
Cc1ccc2oc(-c3ccc(Cl)c(NC(=O)c4cc5ccccc5o4)c3)nc2c1	.	.	6	.
Cc1ccc(-c2cc(C(=O)O)c3cc(Br)ccc3n2)o1	-1%	11µM*	.	-28
CCS(=O)(=O)n1nc(-c2ccccc2)nc1SC	-3%	27%[38.3 µM]	-6	25
Cc1cccc(NC(=S)N2CCOCC2)c1C	-3%	-1%	.	-28
O=C(COC(=O)COc1ccccc1)NC1CCCc2ccccc21 (stereo unspecified)	0%	-3%	0	?
COc1ccc(NC(=O)c2cccs2)cc1	1%	5%	6	-18
CC(C)[C@H](NC(=O)Nc1cccc(Br)c1)C(=O)O	0%	-2%	.	-91*
CCC(C)NC(=O)[C@H](CSCc1ccccc1)N1Cc2ccccc2C1=O (stereo partly specified)	-2%	8%	.	-82*
CC(C)Oc1ccc(/C(O)=C2/C(=O)C(=O)N(CCN3CCOCC3)C2c2ccccc2)cc1 (stereo unspecified)	3%	5µM*	?	-17
CCc1nnc(NS(=O)(=O)c2ccc(NC(=S)NC(=O)/C=C/c3ccc(C(C)C)cc3)cc2)s1	16µM*	4%[38.3 µM]	10	15
CCC(=O)Nc1ccc(F)c(Cl)c1	2%	21%[38.3 µM]	-4	-106*
O=C(Nc1ccc(-c2cn3ccsc3n2)cc1)C1COc2ccccc2O1 (stereo unspecified)	-3%	-1%[38.3 µM]	11	-94*
O=C(COc1ccccc1[N+](=O)[O-])N/N=C/c1cccs1	-2%	-6%	.	-96*
COC(=O)c1ccccc1NC(=O)Cn1c(-c2nonc2N)nc2ccccc21	-4%	22%[38.3 µM]	1	-98*
CCOc1c(Br)cc(CNc2ccc3c(c2)OCCO3)cc1OC	-4%	37%[38.3 µM]	0	-98*
SMILES	ALOX12 inhib	IMPase Li cell	IMPase cell inh	PNC inhibitor
CCCCNS(=O)(=O)c1ccc(NC(=O)C(Sc2ccccc2)c2ccccc2)cc1 (stereo unspecified)	-3%	12%	.	21
COc1cc(/C=C(/C#N)c2nc3ccccc3[nH]2)ccc1OCC(=O)Nc1ccccc1C(C)C	-4%	-10%[38.3 µM]	-2	-86*
O=C(Nc1ccccc1)N1CCCc2ccccc21	4%	6%	-6	-100*
O=c1c2ccccc2nnn1CSc1ccc2ccccc2n1	0%	14%	.	-104*
CCOC(=O)C1CCN(C(=O)COc2ccc(Cl)cc2Cl)CC1	-10%	6%[38.3 µM]	5	-7
CCN1/C(=C/c2ccc3cc(C)ccc3[n+]2CC)Sc2ccccc21	-4%	-19%	.	-93*
N=C(N)SC(c1ccccc1)c1ccccc1	2%[11.4 µM]	-8%	.	.
Cc1nc(NCc2ccccc2)c2nc(-c3ccccc3)n(CCN3CCCCC3)c2n1	-11%	10%	.	.
CC1(C)CC2CC(C)(CN2C(=O)COC(=O)Cn2[nH]c(=O)c3ccccc3c2=O)C1 (stereo unspecified)	0%	12%[38.3 µM]	6	-88*
CCc1cc2ccccc2nc1SCC(=O)Nc1cc(C)on1	-2%	10µM*	-10	14
FC(F)(F)c1nnc2c(Sc3ccc(Cl)cc3)nc3ccccc3n12	0%	18µM*	7	?
CCOC(=O)C1CCCN(C(=O)c2cn(CC(C)C)c(=O)c3cc(OC)c(OC)cc23)C1 (stereo unspecified)	-6%	4%	-1	-100*
CC(C)OC(=O)CSc1nnc2c(n1)[nH]c1ccc(F)cc12	.	9%	.	.
